The nature of test [1]: Nuclear factor erythroid 2-related factor 2/antioxidant responsive element (Nrf2/ARE) small molecule agonists: qHTS cell viability counter screen in human keratinocytes (AID 1919968; active = well fitted curve in the direction sought with a large enough effect in the repeat runs; an effect the other way counts as inactive or inconclusive; note: nearly all actives have a fitted effect of over 55% in size). A digest of the protocol:
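Viability counter-screen: KeratinoSens reporter cells, DMSO-delivered compounds, 23 h at 37 C, CellTiter-Fluor fluorescence.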
On the technique in general: Quantitative high-throughput screening tests each substance at several concentrations.

The target in test [2] is Gonadotropin-releasing hormone receptor (Homo sapiens) (UniProt P30968). Kind of test: Human gonadotropin-releasing hormone receptor (GnRHR) small molecule agonists, calcium flux assay in GnRHR-HEK293 cells (AID 1920063). Note: nearly all actives have a fitted effect of over 35% in size. The procedure, abridged: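 Tox21-format agonist screen using human GnRHR-expressing HEK293 cells and a fluorescent calcium dye; kinetic 3-min fluorescence reading after compound addition, 15-point concentration series run in triplicate.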

The target in test [3] is KiSS-1 receptor (Homo sapiens) (UniProt Q969F8). Kind of test: Human kisspeptin (KISS1R) small molecule agonists, calcium flux assay in KISS1R-HEK293 cells (AID 1920064; active = well fitted curve in the direction sought with a large enough effect in the repeat runs; an effect the other way counts as inactive or inconclusive). A digest of the protocol:
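Intracellular calcium mobilization in KISS1R-HEK293 cells was recorded by fluorescence (Ex/Em 480/540) for 3 min following compound addition to cells pre-loaded 1 h with calcium dye.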

A short description of test [4]: G protein-coupled receptor (GPCR) small molecule agonists, calcium flux assay: HEK293 wild type cell line counter screen (AID 1920065). A digest of the protocol:
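In this agonist-mode screen, ATP is the positive control and DMSO the vehicle. Cells grow 18 h before a 1 h dye incubation at 37 C; signal is taken at Ex/Em 480/540 over 3 min.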
(Calcium flux is commonly read through the fluorescence of an indicator in the cells.)

A short description of test [5]: p53 small molecule agonists, cell-based qHTS assay with human liver microsomes: qHTS cell viability counter screen (AID 1963579). Note: nearly all actives have a fitted effect of over 45% in size. The procedure, abridged: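 p53RE-bla cells (4,000/well) were pre-incubated 5 h at 37 C, then given compounds in DMSO plus human liver microsomes (0.5 mg/mL final) and NADPH (0.5 mg/mL final) for 16 h at 37 C. Viability was read by CellTiter-Glo luminescence.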

Test [6] is described as follows: p53 small molecule agonists, cell-based qHTS assay with rat liver microsomes: qHTS cell viability counter screen (AID 1963580). Note: nearly all actives have a fitted effect of over 45% in size. A digest of the protocol:
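HCT-116 p53RE-bla, 4,000 cells/well, 5 h pre-incubation; cpd + rat liver microsomes 0.5 mg/mL + NADPH 0.5 mg/mL (final); 16 h, 37 C; CellTiter-Glo, 30 min RT; luminescence.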

Test [7] can be described thus: p53 small molecule agonists, cell-based qHTS assay: qHTS cell viability counter screen (AID 1963581). Note: nearly all actives have a fitted effect of over 45% in size. A digest of the protocol: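 Compounds are pinned onto HCT-116 p53RE-bla cells and left 16 h at 37 C. Following the reporter FRET read, ATP is quantified by CellTiter-Glo luminescence after 30 min at room temperature.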
For test [8], the target named is 5-hydroxytryptamine receptor 2A (Homo sapiens) (UniProt P28223). Kind of test: 5-hydroxytryptamine receptor 2A (HTR2A) small molecule antagonists, cell-based qHTS assay (AID 1963586). Note: nearly all actives have a fitted effect of over 45% in size. The procedure, abridged:
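Antagonist-mode intracellular calcium assay: DOI (4 nM) added after 5 min compound pre-incubation at room temperature to dye-loaded HTR2A-CHO cells. Fluorescence followed for 3 min, sampled every second.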

Test [9] shares this target. Kind of test: 5-hydroxytryptamine receptor 2A (HTR2A) small molecule agonists, cell-based qHTS assay (AID 1963587). Note: nearly all actives have a fitted effect of over 30% in size. The procedure, abridged: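 Kinetic calcium-flux fluorescence (2 min, 1 sec intervals) after compound addition in agonist mode. HTR2A-CHO cells were cultured 18 h, then dye-loaded 1 h at 37 C.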
Test [10] deals with Muscarinic acetylcholine receptor M1 (Homo sapiens) (UniProt P11229). Nature of the test: Cholinergic receptor muscarinic 1 (CHRM1) small molecule antagonists, cell-based qHTS assay (AID 1963588). Note: nearly all actives have a fitted effect of over 40% in size. Note: potency is the fitted concentration of half-maximal effect. The procedure, abridged: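 CHRM1-CHO calcium-flux assay, antagonist mode. Cells were seeded 18 h, dye-loaded 1 h at 37 C and given compound for 5 min at RT, then acetylcholine was added at 50nM. FDSS fluorescence was read 3 min; 15 concentrations, three runs.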

For test [11] the target is unchanged. Nature of the test: Cholinergic receptor muscarinic 1 (CHRM1) small molecule agonists, cell-based qHTS assay (AID 1963589). Note: nearly all actives have a fitted effect of over 35% in size. The procedure, abridged: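 Stable CHRM1-CHO cells (human receptor) were incubated 18 h, dye-loaded for 1 h at 37 C and exposed to test compounds for agonist activity, with calcium-dependent fluorescence followed kinetically.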
A short description of test [12]: cAMP Responsive Elements (CRE) small molecule agonists, cell-based qHTS assay (AID 1963590). A digest of the protocol: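 FRET-based beta-lactamase readout (LiveBLAzer B/G, 2 h RT) quantified CRE activation in HEK 293T CRE-bla cells after 3 h treatment with DMSO-dissolved compounds.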
Test [13] can be described thus: cAMP Responsive Elements (CRE) small molecule antagonists, cell-based qHTS assay (AID 1963591; active = well fitted inhibition curve with a large enough effect in the signal ratio in the repeat runs, not every such curve was filed as active; the % refers to the signal ratio). A digest of the protocol: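 qHTS in CRE-bla HEK 293T cells: compound in DMSO, then 0.25 uM NKH477 (final), 3 h at 37 °C/5% CO2; beta-lactamase FRET read-out after 2 h substrate incubation.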
In test [14] the target is D(2) dopamine receptor (Homo sapiens) (UniProt P14416). Nature of the test: Dopamine D2 receptor (DRD2) small molecule agonists, cell-based qHTS assay (AID 1963594). Note: nearly all actives have a fitted effect of over 35% in size. A digest of the protocol: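 cAMP accumulation in DRD2-HEK293 cells measured by HTRF after 1 h detection; compounds added 10 min before NKH477 (200nM […]) forskolin-analogue stimulation, 30 min at room temperature, with Ro20-1724 present at 0.1 mM final.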

Test [15] has the same target. Kind of test: Dopamine D2 receptor (DRD2) small molecule antagonists, cell-based qHTS assay (AID 1963595; active = well fitted inhibition curve with a large enough effect in the signal ratio in the repeat runs, with a control signal flat; the % refers to the signal ratio). A digest of the protocol: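 Readout: HTRF cAMP, cAMP-d2 competing with cellular cAMP for anti-cAMP cryptate, read after 1 h. Cells: DRD2-HEK293. Conditions: 0.1 mM Ro20-1724, 12 nM quinpirole, 200 nM NKH477, 30 min RT.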
Test [16] in a line: p53 small molecule agonists, cell-based qHTS assay with human liver microsomes (AID 1963577). The procedure, abridged:
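p53RE-bla reporter cells were pre-incubated 5 h at 37 C, then treated with compounds plus human liver microsomes (0.5 mg/mL final) and NADPH (0.5 mg/mL final) for 16 h at 37 C. Beta-lactamase activity was read by LiveBLAzer fluorescence after 2 h at room temperature.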

Test [17] in a line: p53 small molecule agonists, cell-based qHTS assay with rat liver microsomes (AID 1963578). A digest of the protocol: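 p53RE-bla cells were exposed to compounds together with rat liver microsomes (0.5 mg/mL final) and NADPH (0.5 mg/mL final) for 16 h at 37 C, then read by LiveBLAzer beta-lactamase fluorescence after 2 h at room temperature.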
The nature of test [18]: p53 small molecule agonists, cell-based qHTS assay (AID 1963582; active = well fitted activation curve with a large enough effect in the signal ratio in the repeat runs, not every such curve was filed as active; the % refers to the signal ratio). A digest of the protocol: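 Agonist activity was scored from beta-lactamase FRET fluorescence in p53RE-bla cells treated 16 h at 37 C with compounds in DMSO, substrate incubation being 2 h at room temperature.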
Test [19] has as its target Beta-2 adrenergic receptor (Homo sapiens) (UniProt P07550). Kind of test: Adrenergic beta2 receptor (ADRB2) small molecule antagonists, cell-based qHTS assay (AID 1963592). Note: series mostly up to about 92 µM; nearly all actives have a fitted effect of over 50% in size. A digest of the protocol: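 Cells (CHO, stable ADRB2 overexpression) incubated 18-20hr at 37C; compounds added from DMSO; agonist mix (1nM isoproterenol, 100uM IBMX, 25uM Ro-20-1724) added; 0.5hr RT; d2-cAMP and anti-cAMP-cryptate added; 1hr RT; 665/615 nm read.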

The target is the same in test [20]. Nature of the test: Adrenergic beta2 receptor (ADRB2) small molecule agonists, cell-based qHTS assay (AID 1963593).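 Note: CHO cells stably overexpressing human ADRB2.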 A digest of the protocol:
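CHO cells stably over-expressing ADRB2 were plated overnight at 37C, then dosed with compounds plus a stimulation mix containing 100uM IBMX and 25uM Ro-20-1724 for 0.5hr at room temperature. cAMP was measured by HTRF competition, 1hr.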

SMILES strings stand for the structures. Several values for one entry are separate records, joined by “and”; a condition that tells them apart may be missing. Equal values may be shown once. A number with no mark means an inactive call. Records with an inconclusive call do not appear. Activity calls are given as the source filed them. Unless noted, calls come from the whole dose curve.
% is set by controls: 0 for no effect and ±100 for the full control effect.

Gonadotropin-releasing hormone receptor (Homo sapiens), sequence (P30968 whole entry, looked up): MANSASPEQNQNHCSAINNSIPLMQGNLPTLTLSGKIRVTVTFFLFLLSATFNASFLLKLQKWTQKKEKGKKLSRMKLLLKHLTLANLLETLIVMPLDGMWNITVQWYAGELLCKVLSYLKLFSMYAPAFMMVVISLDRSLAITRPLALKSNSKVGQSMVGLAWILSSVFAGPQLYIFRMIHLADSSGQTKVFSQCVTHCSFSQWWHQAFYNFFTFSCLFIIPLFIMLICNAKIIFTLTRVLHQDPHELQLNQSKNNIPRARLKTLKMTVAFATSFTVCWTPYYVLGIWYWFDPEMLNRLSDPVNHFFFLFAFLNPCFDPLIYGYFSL
KiSS-1 receptor (Homo sapiens), sequence (Q969F8 whole entry, looked up): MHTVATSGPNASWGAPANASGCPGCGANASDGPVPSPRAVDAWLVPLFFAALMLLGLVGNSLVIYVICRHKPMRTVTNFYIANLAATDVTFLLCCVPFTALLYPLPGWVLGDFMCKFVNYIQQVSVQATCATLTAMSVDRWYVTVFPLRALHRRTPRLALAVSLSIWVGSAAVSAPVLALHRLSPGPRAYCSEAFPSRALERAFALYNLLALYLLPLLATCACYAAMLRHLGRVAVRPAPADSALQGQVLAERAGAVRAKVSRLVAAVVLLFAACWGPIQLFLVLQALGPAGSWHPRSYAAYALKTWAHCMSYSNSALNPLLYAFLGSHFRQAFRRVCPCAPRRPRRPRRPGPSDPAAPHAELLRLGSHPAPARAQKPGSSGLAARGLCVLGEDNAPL
5-hydroxytryptamine receptor 2A (Homo sapiens), sequence (P28223 whole entry, looked up): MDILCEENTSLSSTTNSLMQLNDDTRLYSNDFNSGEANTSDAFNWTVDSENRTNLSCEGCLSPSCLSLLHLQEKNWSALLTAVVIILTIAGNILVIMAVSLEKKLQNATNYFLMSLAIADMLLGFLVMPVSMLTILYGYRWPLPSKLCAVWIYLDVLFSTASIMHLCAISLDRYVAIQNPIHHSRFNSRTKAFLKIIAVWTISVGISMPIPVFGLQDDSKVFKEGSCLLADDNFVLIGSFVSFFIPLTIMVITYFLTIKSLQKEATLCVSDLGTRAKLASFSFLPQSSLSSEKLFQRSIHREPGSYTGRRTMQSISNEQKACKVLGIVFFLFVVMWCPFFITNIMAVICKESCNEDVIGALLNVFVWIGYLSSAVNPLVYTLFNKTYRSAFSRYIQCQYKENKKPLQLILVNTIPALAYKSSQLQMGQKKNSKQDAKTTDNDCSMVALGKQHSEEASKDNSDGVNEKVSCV
D(2) dopamine receptor (Homo sapiens), sequence (P14416 whole entry, looked up): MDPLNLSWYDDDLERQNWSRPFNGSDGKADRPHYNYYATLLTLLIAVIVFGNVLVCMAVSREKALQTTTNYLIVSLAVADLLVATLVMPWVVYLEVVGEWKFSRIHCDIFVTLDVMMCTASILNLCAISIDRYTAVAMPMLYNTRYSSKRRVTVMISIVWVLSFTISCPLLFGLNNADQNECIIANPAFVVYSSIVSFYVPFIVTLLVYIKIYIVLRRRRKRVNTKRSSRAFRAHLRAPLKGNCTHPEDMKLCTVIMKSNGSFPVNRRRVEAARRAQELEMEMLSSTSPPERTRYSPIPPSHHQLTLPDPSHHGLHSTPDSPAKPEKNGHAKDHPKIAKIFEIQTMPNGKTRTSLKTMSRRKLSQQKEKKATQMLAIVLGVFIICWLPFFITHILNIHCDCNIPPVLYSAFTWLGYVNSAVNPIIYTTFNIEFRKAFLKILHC
Muscarinic acetylcholine receptor M1 (Homo sapiens), sequence (P11229 whole entry, looked up): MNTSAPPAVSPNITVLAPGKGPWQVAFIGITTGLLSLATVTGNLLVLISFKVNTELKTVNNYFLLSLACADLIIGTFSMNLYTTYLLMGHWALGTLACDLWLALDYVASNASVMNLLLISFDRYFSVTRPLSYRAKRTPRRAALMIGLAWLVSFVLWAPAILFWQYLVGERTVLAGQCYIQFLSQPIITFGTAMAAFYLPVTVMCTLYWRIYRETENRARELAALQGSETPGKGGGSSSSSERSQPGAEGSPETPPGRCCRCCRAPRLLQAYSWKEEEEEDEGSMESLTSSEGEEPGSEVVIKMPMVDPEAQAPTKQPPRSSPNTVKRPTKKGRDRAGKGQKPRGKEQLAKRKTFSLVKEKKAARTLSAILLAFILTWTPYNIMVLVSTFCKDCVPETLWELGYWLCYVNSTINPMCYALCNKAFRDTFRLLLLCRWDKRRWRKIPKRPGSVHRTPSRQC
Beta-2 adrenergic receptor (Homo sapiens), sequence (P07550 whole entry, looked up): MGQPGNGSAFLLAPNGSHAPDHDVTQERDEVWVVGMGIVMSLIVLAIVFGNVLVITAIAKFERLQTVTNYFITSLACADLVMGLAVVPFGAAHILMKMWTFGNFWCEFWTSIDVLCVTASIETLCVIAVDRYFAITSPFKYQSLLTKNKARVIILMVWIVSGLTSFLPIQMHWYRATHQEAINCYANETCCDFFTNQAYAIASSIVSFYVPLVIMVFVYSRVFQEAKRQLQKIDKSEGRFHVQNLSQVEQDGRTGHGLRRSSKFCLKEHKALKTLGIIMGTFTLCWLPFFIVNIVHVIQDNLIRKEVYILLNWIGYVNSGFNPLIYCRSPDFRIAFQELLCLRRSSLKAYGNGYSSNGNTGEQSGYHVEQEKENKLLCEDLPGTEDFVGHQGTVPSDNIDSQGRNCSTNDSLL

In the case of `CCCCCCOCCOCCO`, the Potency result in test [1], in test [2], in test [3], in [4], in [5] and in test [6] was “inactive” throughout. Also, the Potency result in test [7], in test [8], in test [9], in [10], in [11] and in test [12] was “inactive” in each case. Besides, the Potency result in [13], in test [14] and in [15] was “inactive” each time.
Regarding `COc1cc(C(=O)NCc2ccc(OCCN(C)C)cc2)cc(OC)c1OC`, the Potency entry in [1], in test [2], in test [3], in [4], in test [16] and in [17] was “inactive” throughout. The Potency result in [5], in test [6], in [18], in [8], in test [9] and in test [10] was “inactive” in each case. Also, the Potency entry in [11], in test [13], in test [19] and in test [20] was “inactive” in each case.
On to `O=c1n(CCCN2CCN(c3cccc(Cl)c3)CC2)nc2ccccn12`, for which the Potency entry in test [1], in test [2], in [3], in [4], in test [16] and in test [5] was “inactive” in each case. The Potency entry in test [6], in [18], in test [12], in [13], in [19] and in [14] was “inactive” in each case.
As for `O=C1CC(c2ccc(Cl)cc2)CC(=O)N1`, the Potency result in [1], in test [2], in test [3], in test [4], in test [17] and in test [5] was “inactive” each time. Moreover, the Potency result in test [6], in test [7], in test [18], in test [8], in [9] and in test [10] was “inactive” each time. The Potency result in test [11], in [12], in [13], in [19], in [14] and in test [15] was “inactive” each time.
On to `Cc1ccc(/C(=C\CN2CCCC2)c2ccccn2)cc1`, for which the Potency entry in test [1], in test [2], in test [3], in test [4], in test [18] and in test [8] was “inactive” throughout. Further, the Potency entry in [9], in test [11], in test [12], in test [13], in test [19] and in test [20] was “inactive” each time. For the same compound, the Potency entry in [14] and in test [15] was “inactive” throughout. Moreover, the Potency in [10] is 1.4 µM (active) and 2.59 µM (active).
With `CN(C)c1ccc(/C=C/c2ccc([N+](=O)[O-])cc2)cc1`, the activity change, negative = cytotoxicity was 0.836% [at 8.39 µM] in test [1], 0.0681% [at 5.99 µM] in [5] and -1.3% [at 5.99 µM] in test [7]. The activity change in test [2] was 5.74% [at 5.22 µM, hits give high values]. Moreover, the activation in [3] was 7.36% [at 6.97 µM]; in test [4] it was 0.221% [at 5.23 µM]; in test [16] it was -2.79% [at 5.99 µM]; in [17] it was -4.52% [at 5.99 µM]; in test [18], -2.24% [at 5.99 µM]; in test [9], 13.3% [at 7.02 µM]. Moreover, the activation in [11] was 0.732% [at 6.97 µM]; in [12], -3.18% [at 8.39 µM]; in [14], -5.78% [at 8.39 µM]. Moreover, the activity, negative = inhibition is -0.541% [at 5.62 µM] in test [8] and -8.69% [at 5.58 µM] in test [10]. The results for the activity change, negative = inhibition in [13], in test [19] and in test [15] were 1.12% [at 8.39 µM], 1.64% [at 8.39 µM] and -2.29% [at 8.38 µM], respectively.
On to `c1ccc2c(c1)ccc1ncccc12`, for which the Potency entry in test [1], in test [2], in test [3], in test [4], in test [5] and in [6] was “inactive” each time. The Potency entry in [7], in test [8], in [9], in test [10], in test [11] and in [14] was “inactive” each time. Also, the Potency result in test [15] was “inactive”.
On to `CCCSc1ccc2nc(NC(=O)OC)[nH]c2c1`, for which the Potency result in [1], in test [2], in [3], in test [4], in test [16] and in [5] was “inactive” in each case. The Potency entry in test [6], in test [19], in test [20], in test [14] and in test [15] was “inactive” each time.
Turning to `CCCCCCOC(=O)c1ccccc1O`, the Potency result in test [1], in test [2], in [3], in test [4], in [16] and in [5] was “inactive” in each case. The Potency result in test [6], in test [7], in [18], in [9], in test [10] and in test [11] was “inactive” in each case. Also, the Potency result in test [12], in test [13], in [19], in test [20] and in test [14] was “inactive” in each case.

Source of the values: PubChem BioAssay (Tox21).
